High-throughput results as filed in PubChem BioAssay.
APP transl inh: APP translation inhibition; AID 1285; SH-SY5Y APP 5'UTR-luciferase reporter, luminescence; inhibition, % at 2 µM; 190,000 compounds, 0.82% hits;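 active = inhibition above a set limit, derived from the sample mean plus 3 SD, cut at about 45% in these data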
Ba/F3 V617F tox: loss of viability in JAK2V617F-driven Ba/F3 cells; Ba/F3 EpoR-JAK2V617F viability, ATP luminescence; inhibition, % at 5.6 µM; 220,000 compounds, 1.1% hits;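 active = inhibition above the campaign mean plus 3 SD over all tested compounds, cut at about 24% in these data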;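 also: cytokine-independent growth of Ba/F3 cells driven by EpoR plus mutant JAK2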
IEC-6 tox: counter-screen for KLF5 inhibitors: cytotoxicity in IEC-6 cells | 290,000 compounds, 0.78% hits | inhibition, % at 5 µM | IEC-6 cytotoxicity, luminescence viability; in the data active = inhibition above about 22%
KLF5 inhibitor: suppresses KLF5 promoter-driven expression. DLD-1 KLF5 promoter-luciferase reporter, luminescence. inhibition, % at 5 µM. 290,000 compounds, 0.23% hits. AID 1700;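 active = inhibition above a per-plate limit of that plate's mean compound inhibition plus 3 SD, cut at about 60% in these data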;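 also: higher means less KLF5 promoter-driven luciferase light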
aSyn 5UTR inh: MLPCN primary screen, SNCA 5' untranslated region | alpha-synuclein 5'UTR reporter, inhibitor activity | inhibition, % (tested at 7.5 µM) | 300,000 compounds, 0.82% hits | AID 1813; in the data active = inhibition above about 60%;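 also: H4 neuroglioblastoma cells stably carrying SNCA 5'UTR luciferase fusion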
BaF3 tox: counter-screen for JAK2V617F inhibitors: parental Ba/F3 viability inhibitors | 220,000 compounds, 1.1% hits | CellTiter-Glo ATP luminescence | AID 1486 | inhibition, % at 5.6 µM;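 active = inhibition above a per-campaign cutoff, the mean inhibition of all tested compounds plus 3 SD, cut at about 27% in these data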
BaF3 parental 2: counter-screen for JAK2V617F inhibitors: parental Ba/F3 viability inhibitors; shares compounds with Ba/F3 V617F tox; CellTiter-Glo luminescence; cells kept alive by added IL-3; inhibition, % at 5.6 µM; 580 compounds, 31% hits;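 active = cell growth inhibition above the hit limit set in the earlier mutant JAK2 cell screen, cut at about 27% in these data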
JAK2V617F confrm: confirmation: loss of viability in JAK2V617F-dependent Ba/F3 cells | shares compounds with Ba/F3 V617F tox | Ba/F3 EpoR-JAK2V617F viability, CellTiter-Glo luminescence | inhibition, % at 5.6 µM | 580 compounds, 66% hits | AID 1521;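 active = mean inhibition above the hit cutoff derived in the earlier primary screen, cut at about 25% in these data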;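 also: higher means lower luminescence from reduced cell ATP and viability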
Large screens that a line does not name were inactive (follow-up assays come after a bar, where shown). Rows were chosen to be rich in hits. Some 2.1% of all compounds tested hit in one or more screens of this group.

CN(C1CCCC1)C1CCN(C(=S)Nc2cc(F)cc(F)c2)CC1	Ba/F3 V617F tox 30.6 | BaF3 parental 2 inactive | JAK2V617F confrm 31.9
Cc1ccc2nc(C)cc(Nc3ccc([N+](=O)[O-])cc3)c2c1	Ba/F3 V617F tox 37.5 | BaF3 parental 2 inactive | JAK2V617F confrm 82.0
COc1cc(/C=C/C(=O)O)ccc1O	none (no result: APP transl inh, Ba/F3 V617F tox, IEC-6 tox, KLF5 inhibitor, BaF3 tox)
Cc1cc(C)n2ncc(S(=O)(=O)c3ccccc3)c2n1	none
COc1ccccc1N1CCN(C(=O)c2ccc(NC(C)=O)cc2)CC1	none
CCCCCCOC(=O)Nc1ccc(S(=O)(=O)Nc2cccc([N+](=O)[O-])c2)cc1	none
Cc1sc(NC(=O)c2c(F)cccc2F)nc1-c1ccccc1	none (no result: APP transl inh, Ba/F3 V617F tox, BaF3 tox)
COc1ccccc1S(=O)(=O)n1cc(Cc2ccccc2)c(N)n1	Ba/F3 V617F tox 99.7 (no result: aSyn 5UTR inh) | BaF3 parental 2 inactive | JAK2V617F confrm inactive
NC(=O)/C(=N\OC(=O)c1ccco1)c1nc(-c2ccc(Br)cc2)cs1	Ba/F3 V617F tox 31 | BaF3 parental 2 inactive | JAK2V617F confrm 31
Cc1ccc(NC(=O)c2ccc([N+](=O)[O-])o2)cc1C	Ba/F3 V617F tox 37, IEC-6 tox 45 | BaF3 parental 2 31 | JAK2V617F confrm 93
CC(=O)/C(=N\Nc1ccccc1)Sc1cccc2cccnc12	none
CCCOc1ccc(C(=O)C(CN2CCOCC2)c2ccccc2)cc1 (stereo unspecified)	Ba/F3 V617F tox 46 | BaF3 parental 2 inactive | JAK2V617F confrm 97
O=C(c1cnc2ccc3ccccc3c2c1)c1cc(F)ccc1O	Ba/F3 V617F tox 26.3 (no result: APP transl inh) | BaF3 parental 2 inactive | JAK2V617F confrm 39.5
COc1cccc(CNCc2ccc(OC)cc2OC)c1	none (no result: APP transl inh, Ba/F3 V617F tox, BaF3 tox)
Cc1onc(-c2ccccc2Cl)c1C(=O)N1CCN(C=O)CC1	none (no result: APP transl inh, Ba/F3 V617F tox, BaF3 tox)
O=C(COc1cccc(-n2cnnn2)c1)Nc1ccc([N+](=O)[O-])cc1	none (no result: APP transl inh, Ba/F3 V617F tox, BaF3 tox)
COc1ccc(-c2cc(-c3cc(C)ccc3O)[nH]n2)cc1	Ba/F3 V617F tox 32.0 | BaF3 parental 2 inactive | JAK2V617F confrm 79.5
O=[N+]([O-])c1cc(/C=N/Nc2nc3ccccc3[nH]2)c(O)cc1O	APP transl inh 50.5, Ba/F3 V617F tox 29.8 | BaF3 parental 2 68.0 | JAK2V617F confrm 81.1
O=C(Nc1nc(-c2ccccn2)cs1)C1CC1	none
CNc1ccc(S(=O)(=O)NC)cc1[N+](=O)[O-]	none
O=C(c1csc2ccccc12)N1CCCCCC1	Ba/F3 V617F tox 28.1 | BaF3 parental 2 inactive | JAK2V617F confrm 36.3
Cc1cc(C)nc(N(C#N)CCOc2ccccc2)n1	Ba/F3 V617F tox 54.1 | BaF3 parental 2 inactive | JAK2V617F confrm inactive
O=C(NCC1CCCO1)c1cccc(N2C(=O)C3C4C=CC(C4)C3C2=O)c1 (stereo unspecified)	Ba/F3 V617F tox 95.9 | BaF3 parental 2 inactive | JAK2V617F confrm inactive
COc1ccc(-n2nnnc2S(=O)(=O)Cc2ccc(C(=O)O)cc2)cc1	none
COc1ccc(C(=O)NCCS(=O)(=O)NC(C)c2ccccc2)cc1 (stereo unspecified)	none (no result: APP transl inh, Ba/F3 V617F tox, IEC-6 tox, KLF5 inhibitor, BaF3 tox)
CC1(C)CC(=O)C(C=NCCN2CCN(C(=S)Nc3ccc(F)cc3)CC2)=C(O)C1	Ba/F3 V617F tox 36.9 | BaF3 parental 2 inactive | JAK2V617F confrm 40.0
Fc1ccc(N2CCN(Cc3ccccn3)CC2)cc1	Ba/F3 V617F tox 63 | BaF3 parental 2 inactive | JAK2V617F confrm inactive
COc1ccc(-c2ccc(SC)nn2)cc1	Ba/F3 V617F tox 24.2, aSyn 5UTR inh 75.0 | BaF3 parental 2 31.9 | JAK2V617F confrm 30.5
C=CC[n+]1c(-c2ccc(OC)cc2)csc1NNC(=O)Nc1ccccc1	none
O=C(NCCN1CCOCC1)c1cc(Cl)ccc1Cl	none (no result: APP transl inh, Ba/F3 V617F tox, BaF3 tox)
Cc1ccc2[nH]c(=O)c(CN(Cc3ccco3)S(=O)(=O)c3c(C)ccc4nsnc34)cc2c1	none
O=C1COc2ccccc2N1Cc1c(F)cccc1Cl	none (no result: APP transl inh, Ba/F3 V617F tox, BaF3 tox)
CN1/C(=C\C(=O)CSc2nnc(NCc3ccccc3)s2)C(C)(C)c2ccccc21	Ba/F3 V617F tox 33 | BaF3 parental 2 inactive | JAK2V617F confrm inactive
